# Laboratory results as given in PubChem BioAssay (Tox21).
# Where “and” joins values, the source holds several entries; their conditions need not be identical. Equal values may be shown once. A number with no mark means an inactive call. Inconclusive results are not listed. Where a call stands in place of a potency, no number is given. Calls of active or inactive are those of the source. Unless noted, calls come from the whole dose curve; as a rule, active = well fitted curve in the direction sought with a large enough effect in the repeat runs; inconclusive = weak or mixed curves; inactive = no such curve, though single readings can be large; an effect the other way counts as inactive or inconclusive.
# Columns and labels:
# [1] = qHTS assay for small molecules that induce genotoxicity in human embryonic kidney cells expressing luciferase-tagged ATAD5 (AID 651632); note: nearly all actives have a fitted effect of over 15% in size
# How it was run: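 DMSO vehicle served as the control. HEK293T reporter cells, 16 hr at 37C, then 30 min Amplite at room temperature; ATAD5 induction is measured as luciferase activity.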
# [2] = qHTS assay for small molecule agonists of the p53 signaling pathway - cell viability (AID 651633; calls by dose curve;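 note: p53RE-bla HCT reporter cells with a stable beta-lactamase p53 reporter; series mostly up to about 83 µM; nearly all actives have a fitted effect of over 30% in size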)
# How it was run: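 p53RE-bla cells, seeded at 4,000 per well and rested 5 h at 37 C/5% CO2, received compounds in DMSO for 16 h at 37 C. CellTiter-Glo was then added, and luminescence was read after 30 min at room temperature to gauge cytotoxicity.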
# [3] = qHTS assay for small molecules that induce genotoxicity in human embryonic kidney cells expressing luciferase-tagged ATAD5 - cell viability (AID 651634; calls by dose curve; note: nearly all actives have a fitted effect of over 25% in size)
# How it was run: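 Here HEK293T cells with the ATAD5 luciferase reporter are incubated with test compounds for 15.5 hr, and cytotoxicity is then gauged by measuring protease activity in live cells using fluorescence.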
# [4] = qHTS assay for small molecule disruptors of the mitochondrial membrane potential - cell viability (AID 720634; calls by dose curve;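 note: human HepG2 liver cancer cells; series mostly up to about 83 µM; nearly all actives have a fitted effect of over 20% in size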)
# How it was run: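 Viability of HepG2 cells is scored from ATP content by luminescence; cells are exposed to compound for 1 hr at 37 C and 5% CO2, then dosed with m-MPI dye before the CellTiter-Glo reagent.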
# [5] = qHTS assay for small molecule disruptors of the mitochondrial membrane potential (AID 720635); note: potency is the fitted concentration of half-maximal effect
# How it was run: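 HepG2 cells (2,000/well) attached overnight at 37C, then took compound for 1 hr at 37C, 5% CO2. Mito-MPS dye was added for 30 min; fluorescence was read at 490/535 nm (monomers) and 540/590 nm (aggregates).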
# [6] = qHTS assay to test for compound auto fluorescence at 590 nm (red) in HepG2 cells (AID 720674)
# How it was run: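 Compound auto-fluorescence is scored relative to Rose Bengal sodium, measured at 540/590 nm in live HepG2 cultures after 1 hr compound contact (37 C, 5% CO2).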
# [7] = qHTS assay to test for compound auto fluorescence at 535 nm (green) in HepG2 cells (AID 720675)
# [8] = qHTS assay to test for compound auto fluorescence at 460 nm (blue) in HEK293 cells (AID 720678)
# How it was run: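 Measured: blue fluorescence (Ex 405/Em 460 nm) of compound-treated HEK293 cells, incubated overnight at 37C with 5% CO2 and scaled to triamterene equivalents.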
# [9] = qHTS assay to test for compound auto fluorescence at 590 nm (red) in HEK293 cells (AID 720679)
# How it was run: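 Using HEK293 cells at 2,000 per well, the screen added 23 nL of each compound after cell attachment and incubated overnight (37C, 5% CO2). The plate reader then captured red-label fluorescence, Ex/Em 540/590nm.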
# [10] = qHTS assay to test for compound auto fluorescence at 535 nm (green) in HEK293 cells (AID 720680)
# [11] = qHTS assay to test for compound auto fluorescence at 460 nm (blue) in HEK293 cell free culture (AID 720681)
# How it was run: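 Test compounds were pinned into cell-free culture medium (DMEM with 10% FBS) and fluorescence was read directly at Ex/Em 405/460 nm. Signals were expressed as fluorescence equivalents of triamterene, with DMSO vehicle as control.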
# [12] = qHTS assay to test for compound auto fluorescence at 535 nm (green) in HEK293 cell free culture (AID 720682)
# How it was run: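 No cells present: wells hold DMEM supplemented with 10% FBS, into which compound or vehicle is pinned. Green emission is then recorded (485 nm excitation, 535 nm emission) and scaled to fluorescein.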
# [13] = qHTS assay to test for compound auto fluorescence at 590 nm (red) in HEK293 cell free culture (AID 720683)
# How it was run: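 Tox21 10K library compounds were pinned into cell-free DMEM with 10% FBS and fluorescence was read at excitation 540 nm. Activity is expressed as Rose Bengal sodium equivalency.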
# [14] = qHTS assay to test for compound auto fluorescence at 590 nm (red) in HepG2 cell free culture (AID 720684)
# How it was run: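 Ex 540 / Em 590 nm read of compound in cell-free MEM (10% FBS). Rose Bengal sodium reference.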
# [15] = qHTS assay to test for compound auto fluorescence at 535 nm (green) in HepG2 cell free culture (AID 720686)
# [16] = qHTS assay to test for compound auto fluorescence at 460 nm (blue) in HepG2 cells (AID 720687)
# How it was run: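 Cells (2,000/well in MEM with 10% FBS) attached overnight at 37 C, then were exposed to compound or DMSO for 1 hr at 37 C, 5% CO2. Fluorescence read at Ex/Em 405/460 nm, expressed as triamterene-equivalent signal.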
# [17] = biological target: Glucocorticoid receptor (Homo sapiens) (UniProt P04150); test: qHTS assay to identify small molecule agonists of the glucocorticoid receptor (GR) signaling pathway (AID 720691; active = well fitted activation curve with a large enough effect in the signal ratio in the repeat runs, not every such curve was filed as active; the % refers to the signal ratio)
# Chain of Glucocorticoid receptor (Homo sapiens) (P04150 whole entry, looked up): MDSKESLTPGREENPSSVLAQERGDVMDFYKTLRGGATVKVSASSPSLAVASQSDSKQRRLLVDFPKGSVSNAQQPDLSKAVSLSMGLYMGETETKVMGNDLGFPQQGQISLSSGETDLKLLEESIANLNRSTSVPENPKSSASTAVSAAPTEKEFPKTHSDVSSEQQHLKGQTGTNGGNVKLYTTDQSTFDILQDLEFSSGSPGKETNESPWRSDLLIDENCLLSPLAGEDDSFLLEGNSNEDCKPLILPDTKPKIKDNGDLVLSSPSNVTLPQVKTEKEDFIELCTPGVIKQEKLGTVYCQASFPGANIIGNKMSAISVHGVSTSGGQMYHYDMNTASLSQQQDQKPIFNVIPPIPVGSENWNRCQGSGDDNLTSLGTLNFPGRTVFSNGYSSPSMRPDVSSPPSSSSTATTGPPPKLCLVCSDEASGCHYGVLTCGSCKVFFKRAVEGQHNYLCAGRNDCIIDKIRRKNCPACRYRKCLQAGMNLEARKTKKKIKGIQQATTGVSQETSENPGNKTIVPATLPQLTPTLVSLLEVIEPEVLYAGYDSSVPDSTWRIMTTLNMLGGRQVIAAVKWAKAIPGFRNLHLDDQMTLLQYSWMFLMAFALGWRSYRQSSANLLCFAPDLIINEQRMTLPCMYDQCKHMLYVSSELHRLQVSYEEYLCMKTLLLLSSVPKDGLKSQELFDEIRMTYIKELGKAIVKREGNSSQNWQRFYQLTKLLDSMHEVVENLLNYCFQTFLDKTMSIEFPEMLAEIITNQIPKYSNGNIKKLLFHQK
# How it was run: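 Compounds in DMSO, alongside positive controls, were added to GR-bla HeLa reporter cells and incubated 18 h at 37 C; GRE-driven beta-lactamase was detected by fluorescence after 2 h with FRET substrate at room temperature.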
# [18] = biological target: Glucocorticoid receptor (Homo sapiens) (UniProt P04150); test: qHTS assay to identify small molecule antagonists of the glucocorticoid receptor (GR) signaling pathway (AID 720692; active = well fitted inhibition curve with a large enough effect in the signal ratio in the repeat runs, not every such curve was filed as active; the % refers to the signal ratio)
# How it was run: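 In a 1536-well cell format, compounds were added 4 h after seeding GR-bla HeLa cells, together with dexamethasone at 5 nM final; reporter activity was measured by FRET-substrate fluorescence following 18 h at 37 C.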
# [19] = qHTS assay to test for compound auto fluorescence at 460 nm (blue) in HepG2 cell free culture (AID 720685)
# How it was run: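 Cell-free plates of MEM plus 10% FBS received 23 nL compound or DMSO vehicle; blue-channel (405/460 nm) intensity scored against triamterene as reference fluorophore.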
smiles,measurement,setting,value
OCC1CO1 (stereo not given),Potency,[1],inactive
same,Potency,[2],inactive
same,Potency,[3],inactive
same,Potency,[4],inactive
same,Potency,[5],inactive
same,outcome,[6],inactive
same,outcome,[7],inactive
same,outcome,[8],inactive
same,outcome,[9],inactive
same,outcome,[10],inactive
same,outcome,[11],inactive
same,outcome,[12],inactive
same,outcome,[13],inactive
same,outcome,[14],inactive
same,outcome,[15],inactive
same,outcome,[16],inactive
same,Potency,[17],inactive
same,Potency,[18],inactive
CCOP(=S)(OCC)Oc1ccc(S(C)=O)cc1 (stereo not given),Potency,[1],inactive
same,Potency,[2],inactive
same,Potency,[3],inactive
same,Potency,[4],inactive
same,Potency,[5],inactive
same,outcome,[6],inactive
same,outcome,[7],inactive
same,outcome,[8],inactive
same,outcome,[9],inactive
same,outcome,[10],inactive
same,outcome,[11],inactive
same,outcome,[12],inactive
same,outcome,[13],inactive
same,outcome,[16],inactive
CC(Oc1cc(Cl)c(Cl)cc1Cl)C(=O)O (stereo not given),Potency,[1],inactive
same,Potency,[2],inactive
same,Potency,[3],inactive
same,Potency,[4],inactive
same,outcome,[6],inactive
same,outcome,[7],inactive
same,outcome,[8],inactive
same,outcome,[9],inactive
same,outcome,[10],inactive
same,outcome,[11],inactive
same,outcome,[12],inactive
same,outcome,[13],inactive
same,outcome,[14],inactive
same,outcome,[19],inactive
same,outcome,[16],inactive
same,Potency,[17],inactive
same,Potency,[18],inactive
CC(C)OC(=O)Cc1ccccc1,Potency,[1],inactive
same,Potency,[2],inactive
same,Potency,[3],inactive
same,Potency,[4],inactive
same,Potency,[5],inactive
same,outcome,[6],inactive
same,outcome,[7],inactive
same,outcome,[8],inactive
same,outcome,[9],inactive
same,outcome,[10],inactive
same,outcome,[11],inactive
same,outcome,[12],inactive
same,outcome,[13],inactive
same,outcome,[14],inactive
same,outcome,[16],inactive
same,Potency,[17],inactive
same,Potency,[18],inactive
COc1ccc(C(O)(c2cncnc2)C2CC2)cc1 (stereo not given),Potency,[1],inactive
same,Potency,[2],inactive
same,Potency,[3],inactive
same,Potency,[4],inactive
same,outcome,[6],inactive
same,outcome,[7],inactive
same,outcome,[8],inactive
same,outcome,[9],inactive
same,outcome,[10],inactive
same,outcome,[11],inactive
same,outcome,[12],inactive
same,outcome,[13],inactive
same,outcome,[14],inactive
same,outcome,[19],inactive
same,outcome,[16],inactive
same,Potency,[17],inactive
same,Potency,[18],inactive
CCOC(=O)C1OC1(C)c1ccccc1 (stereo not given),Potency,[1],inactive
same,Potency,[2],inactive
same,Potency,[3],inactive
same,Potency,[4],inactive
same,Potency,[5],inactive
same,outcome,[6],inactive
same,outcome,[7],inactive
same,outcome,[8],inactive
same,outcome,[9],inactive
same,outcome,[10],inactive
same,outcome,[11],inactive
same,outcome,[12],inactive
same,outcome,[13],inactive
same,outcome,[14],inactive
same,outcome,[19],inactive
same,outcome,[15],inactive
same,outcome,[16],inactive
same,Potency,[17],inactive
same,Potency,[18],inactive
CC[N+]1(CCOC(=O)C(O)(c2ccccc2)c2ccccc2)CCCCC1,Potency,[1],inactive
same,Potency,[2],inactive
same,Potency,[3],inactive
same,Potency,[4],inactive
same,Potency,[5],inactive
same,outcome,[6],inactive
same,outcome,[7],inactive
same,outcome,[8],inactive
same,outcome,[9],inactive
same,outcome,[10],inactive
same,outcome,[11],inactive
same,outcome,[12],inactive
same,outcome,[13],inactive
same,outcome,[14],inactive
same,outcome,[19],inactive
same,outcome,[16],inactive
same,Potency,[17],inactive
CC(C)[C@@H](C(=O)O[C@@H](C#N)c1cccc(Oc2ccccc2)c1)c1ccc(Cl)cc1,Potency,[1],inactive
same,Potency,[2],inactive
same,Potency,[3],inactive
same,Potency,[5],12.4 µM (active) and 30.6 µM (active)
same,outcome,[6],inactive
same,outcome,[7],inactive
same,outcome,[8],inactive
same,outcome,[9],inactive
same,outcome,[10],inactive
same,outcome,[11],inactive
same,outcome,[12],inactive
same,outcome,[13],inactive
same,outcome,[19],inactive
CCCN(CCOc1c(Cl)cc(Cl)cc1Cl)C(=O)n1ccnc1,Potency,[1],inactive
same,Potency,[2],inactive
same,Potency,[3],inactive
same,outcome,[6],inactive
same,outcome,[7],inactive
same,outcome,[8],inactive
same,outcome,[9],inactive
same,outcome,[10],inactive
same,outcome,[11],inactive
same,outcome,[12],inactive
same,outcome,[13],inactive
same,outcome,[14],inactive
same,outcome,[19],inactive
same,outcome,[15],inactive
same,outcome,[16],inactive
same,Potency,[17],inactive
Nc1c(Br)cc(Br)c2c1C(=O)c1ccccc1C2=O,Potency,[1],inactive
same,Potency,[3],inactive
same,Potency,[4],inactive
same,Potency,[5],2.29 µM (active)
same,"fluorescence, relative to Rose Bengal",[6],-0.0013% [at 18.6 µM]
same,"fluorescence, % of fluorescein control",[7],0.0991% [at 18.6 µM]
same,"fluorescence, % of fluorescent control",[9],-0.009% [at 18.6 µM]
same,"fluorescence, % of fluorescein",[10],-0.0125% [at 18.6 µM]
same,activity change,[12],0.0661% [at 18.6 µM]
same,"fluorescence, % of fluorescent control",[13],-0.754% [at 18.6 µM]
same,"fluorescence, % of Rose Bengal",[14],-0.122% [at 18.6 µM]
same,"fluorescence, % of fluorescent control",[19],-0.366% [at 18.6 µM]
same,"fluorescence, % of fluorescent control",[16],-0.122% [at 18.6 µM]
CCc1cnc(C2=NC(C)(C(C)C)C(=O)N2)c(C(=O)O)c1 (stereo not given),Potency,[1],inactive
same,Potency,[2],inactive
same,Potency,[4],inactive
same,Potency,[5],inactive
same,outcome,[6],inactive
same,outcome,[7],inactive
same,outcome,[9],inactive
same,outcome,[10],inactive
same,outcome,[11],inactive
same,outcome,[12],inactive
same,outcome,[13],inactive
same,outcome,[19],inactive
same,outcome,[15],inactive
same,outcome,[16],inactive
same,Potency,[17],inactive
same,Potency,[18],inactive
COc1ccc(C(=O)c2c(C)n(CCN3CCOCC3)c3ccccc23)cc1,Potency,[1],inactive
same,Potency,[2],inactive
same,Potency,[4],inactive
same,outcome,[6],inactive
same,outcome,[7],inactive
same,outcome,[8],inactive
same,outcome,[9],inactive
same,outcome,[10],inactive
same,outcome,[12],inactive
same,outcome,[13],inactive
same,outcome,[14],inactive
same,outcome,[19],inactive
same,outcome,[15],inactive
same,outcome,[16],inactive
same,Potency,[17],inactive
CCCCC#N,Potency,[1],inactive
same,Potency,[3],inactive
same,Potency,[4],inactive
same,Potency,[5],inactive
same,outcome,[6],inactive
same,outcome,[7],inactive
same,outcome,[9],inactive
same,outcome,[10],inactive
same,outcome,[12],inactive
same,outcome,[13],inactive
same,outcome,[14],inactive
same,outcome,[19],inactive
same,outcome,[15],inactive
same,outcome,[16],inactive
c1ccc2c(c1)sc1ccccc12,Potency,[1],inactive
same,Potency,[2],inactive
same,Potency,[3],inactive
same,Potency,[4],inactive
same,outcome,[6],inactive
same,outcome,[7],inactive
same,outcome,[9],inactive
same,outcome,[10],inactive
same,outcome,[11],inactive
same,outcome,[12],inactive
same,outcome,[13],inactive
same,outcome,[14],inactive
same,outcome,[19],inactive
same,outcome,[15],inactive
same,outcome,[16],inactive
same,Potency,[17],inactive
same,Potency,[18],inactive
CCNC(=O)NC(=O)/C(C#N)=N/OC,Potency,[1],inactive
same,Potency,[2],inactive
same,outcome,[6],inactive
same,outcome,[7],inactive
same,outcome,[9],inactive
same,outcome,[10],inactive
same,outcome,[11],inactive
same,outcome,[12],inactive
same,outcome,[13],inactive
same,outcome,[14],inactive
same,outcome,[15],inactive
same,outcome,[16],inactive
